# Screening data (PubChem BioAssay)
# This is a sample that favours compounds with a hit; in the whole collection about 11% have one here.
# IL-1B inflam inh: inflammasome signaling inhibition, IL-1 beta readout | activity change, % at 57.5 µM | hit rate 4.7% among 360,000 | THP-1 LPS/ATP IL-1B secretion, AlphaLISA, 16 h; stronger effect = lower value; in the data active = activity change below about -50%; inconclusive = mostly about -30% to -49%; note: % is set by controls: 0 for no effect and ±100 for the full control effect
#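 THP-1 cells pretreated 1 hr with compounds (up to 57.5 uM final), then stimulated with LPS (250 ng/mL final) plus ATP (1.25 mM final); secreted IL-1B measured by AlphaLISA after 16 hr, decreased signal indicating inhibition.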
# MCF10A rerep: inducers of DNA re-replication in MCF 10A breast cells | AID 624296 | hit rate 2.9% among 350,000 | Potency, µM (series often up to 46.1 µM), inactives show top-dose activity, positive = re-replication, hits mostly activators | MCF 10A DNA re-replication, Hoechst nuclear intensity, 48 h; note: potency is the fitted concentration of half-maximal effect; % of control where 0% means no effect; nearly all actives have a fitted effect of over 50% in size
# VP16 counter: counter-screen for ROR gamma inhibitors: Gal4-VP16 reporter; AID 2546; hit rate 3.5% among 310,000; Potency, µM (titrated, usually from 53.6 µM), for the others: at the top dose activity, negative = inhibition, hits mostly inhibitors; Drosophila S2 Gal4-VP16 UAS-luciferase, luminescence, 20 h;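 note: Gal4-VP16 expression switched on by copper sulfate through the metallothionein promoter; potency is the fitted concentration of half-maximal effect; % is set by controls: 0 for no effect and ±100 for the full control effect; nearly all actives have a fitted effect of over 50% in size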
# SW480 rerep: DNA re-replication induction in SW480 cells; SW480 DNA re-replication, Hoechst DNA content imaging, 48 h; Potency, µM (top dose mostly 46.1 µM), inactives show at the highest dose re-replication activation, usual class: activators; hit rate 1.8% among 340,000; note: potency is the fitted concentration of half-maximal effect; % of control where 0% means no effect; nearly all actives have a fitted effect of over 55% in size
#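 Image-based DNA-content assay: after two days of treatment, nuclei were labelled with the DNA dye Hoechst and imaged, and hits were compounds raising the count of nuclei showing high fluorescence intensity.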
# RORg inh: inhibitors of mouse ROR gamma transcriptional activity. Drosophila S2 Gal4-RORgamma UAS-luciferase reporter, 20 h. P51450. Potency, µM (highest dose often 53.6 µM), without a hit: top-dose activity change, negative = inhibition, actives largely listed as inhibitors. AID 2551. hit rate 5.4% among 310,000; note: potency is the fitted concentration of half-maximal effect; % is set by controls: 0 for no effect and ±100 for the full control effect; nearly all actives have a fitted effect of over 60% in size
# Target sequence (P51450 whole entry, looked up, the tested form may be a part): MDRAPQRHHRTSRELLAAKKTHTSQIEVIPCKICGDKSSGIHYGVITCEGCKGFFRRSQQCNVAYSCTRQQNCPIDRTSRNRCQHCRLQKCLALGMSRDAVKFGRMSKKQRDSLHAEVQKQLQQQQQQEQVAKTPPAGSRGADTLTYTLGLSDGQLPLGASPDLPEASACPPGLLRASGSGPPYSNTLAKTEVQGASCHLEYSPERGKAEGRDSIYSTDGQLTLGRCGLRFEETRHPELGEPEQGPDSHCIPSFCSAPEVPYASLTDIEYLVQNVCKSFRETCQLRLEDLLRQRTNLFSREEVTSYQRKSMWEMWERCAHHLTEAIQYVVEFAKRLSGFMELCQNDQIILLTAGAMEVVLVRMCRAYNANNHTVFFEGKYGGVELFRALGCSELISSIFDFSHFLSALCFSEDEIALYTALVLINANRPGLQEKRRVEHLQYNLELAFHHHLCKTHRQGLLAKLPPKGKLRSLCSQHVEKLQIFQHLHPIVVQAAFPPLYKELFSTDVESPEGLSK
#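 Drosophila S2 cells stably expressing Gal4-DBD/mouse RORγ fusion under metallothionein promoter plus UAS-luciferase; compound 1 h, then 700 uM CuSO4 induction for 20 h at ambient temperature; inhibition read as reduced luminescence.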
# Numbers without * were called inactive; ? = inconclusive; . = no result shown; [ ] = dose if it differs, or a comment. Unless noted, calls come from the whole dose curve; as a rule, active = well fitted curve in the direction sought with a large enough effect; inconclusive = small, poorly fitted or top-dose-only effect, or another doubt; inactive = no such curve, though single readings can be large; an effect the other way counts as inactive or inconclusive.
SMILES,IL-1B inflam inh,MCF10A rerep,VP16 counter,SW480 rerep,RORg inh
O=C(NP(=O)(N1CCOCC1)N1CCOCC1)C1=C(N2CCOCC2)/C(=C\c2ccccc2)CC1,-15.5,23.1µM*,3.1%,?,-3.9%
CC(c1ccccc1)N1C(=O)/C(=C/c2ccncc2)SC1=S (centres undefined),-50.1*,16.4µM*,15.8µM*,16.4µM*,?
CC(C)(C)C1CCc2sc(-c3nnc(CCl)o3)cc2C1 (centres undefined),?,?,-3.2%,?,-16.9%
CCn1c(-c2ccccc2O)n[nH]c1=S,21.3,1.4%,-25.9%,9.1%,12.6µM*
NC(=O)c1ccc(NC(=O)c2ccc(COc3ccc(F)cc3)o2)cc1,1.3,-0.1%,.,-11.7%,.
CC(C)c1nc2cc(C(=O)N3CCNC(=O)C3c3ccc(F)cc3)ccc2o1 (centres undefined),8.6,-1.8%,?,?,?
COCCn1c(CCc2ccccc2)n[nH]c1=S,-3.4,16.1%,?,-3.2%,11.2µM*
CC(NC(=O)c1ccccc1Cl)C(=O)OCc1cn2cc(Cl)ccc2n1 (centres undefined),8.6,-16.2%,.,-12.6%,.
NC(=S)N/N=C/c1c[nH]c2ccccc12,0.0,-2.1%,?,-5.4%,2.51µM*
O=C(c1cc2ccccc2[nH]1)N1CCOCC1,22.0,-3.4%,3.6%,-4.8%,11.6%
CN(CC(=O)Nc1cccc(F)c1)C(=O)CCc1nc2sc3c(c2c(=O)[nH]1)CCCC3,64.2,?,.,?,.
COc1ccccc1C1CN(c2ccccc2)N=C1c1cccs1 (centres undefined),22.3,8.9%,7.2%,18.7%,-2.2%
O=C(Nc1ccc(N2CCN(C(=O)c3ccc(Cl)cc3)CC2)cc1)c1cc2ccccc2o1,-0.8,-2.9%,-12.6%,9.7%,-16.4%
C[C@@H](C1[C@@H](O)CC2C3C=CC4C[C@@H](O)CC[C@]4(C)[C@H]3CC[C@@]21C)[C@@H]1CCCCN1 (some centres undefined),.,.,2.1%,.,8.3%
Cc1cccc(NCc2n[nH]c(=S)n2-c2ccccc2)c1,-4.2,-12.9%,-18.0%,1.5%,10µM*
CSc1nsc(/C=C/Nc2ccc(Cl)cc2)c1C#N,15.8,?,4.1%,4.6%[9.22 µM],11.5%
Cc1ccccc1NC(=O)CCC(=O)N/N=C/c1cc([N+](=O)[O-])ccc1O,22.8,?,?,?,3.98µM*
O=C(COc1ccccc1Br)c1ccc(O)cc1O,-22.0,-3.4%,?,3.1%,10µM*
CC(C)(C)c1cc2cccnc2n1Cc1cccc(Cl)c1,?,1.4%,-6.8%[0.365 µM],1.5%,2.24µM*
O=C(NCc1ccccc1)c1cc(C2CCCN(C(=O)c3ccccc3)C2)on1 (centres undefined),-1.3,.,.,.,.
Cc1ccc(OCc2nc(C#N)c(N3CCCCC3)o2)cc1,?,0.2%,-2.0%,-38.3%,?
COc1ccc(-c2nnc(SCC(=O)Nc3ccc(Cl)cc3)n2C)cc1,0.0,3.26µM*,-8.9%,14.6µM*,-23.5%
COc1cc(C)ccc1S(=O)(=O)NC(=O)Cn1nnc(COc2ccc3c(c2)CCCC3)c1C,20.0,.,.,.,.
Cc1cc2c(c(=O)o1)C1O[C@](CCCCN3C(=O)c4ccccc4C3=O)(Cc3cc(C#N)ccc31)O2,.,.,0.7%[10 µM],.,4.8%[10 µM]
CCOC(=O)c1cn(Cc2ccccc2)c(C(=O)OC(C)(C)C)c1O,-1.6,2.0%,.,19.3%,.
SMILES,IL-1B inflam inh,MCF10A rerep,VP16 counter,SW480 rerep,RORg inh
COC(=O)C1(C)C=C(Nc2ccc(OC)cc2)C(=O)N1c1ccc(OC)cc1 (centres undefined),.,.,2.7%,.,-17.7%
COc1ccc(/C=C2\SC(=Nc3ccccc3Cl)NC2=O)c(OC)c1,-52.3*,.,.,.,.
Cc1cc(C(=O)CN2C(=O)C(=O)N(Cc3ccco3)C2=O)c(C)n1CCc1ccc(F)cc1,36.8,?,.,?,.
O=C(/C=C/[C@H]1O[C@@H](n2cnc3c(NC(=O)c4ccccc4)ncnc32)[C@H](O)[C@@H]1O)NCc1cccc2ccccc12,-25.1,.,.,.,.
Cc1cc(C(=O)NC2CCCc3c2cnn3-c2cccc(C)c2C)n(C)n1 (centres undefined),13.8,-21.5%,2.24µM*,2.8%,?
N/C(COc1ccc(F)cc1)=N\NC(=O)c1cccnc1Oc1ccccc1,?,0.7%,4.47µM*,-0.4%[9.22 µM],2.51µM*
CN(C(=S)Nc1ccc(SC(F)F)cc1)c1ccc(O)cc1,-53.6*,-2.9%,?,0.5%,15.2%
CN1N=C(C(=O)NC2CCCc3c2cnn3-c2ccc(F)cc2F)CCC1=O (centres undefined),13.0,3.3%,?,-2.5%,?
CCn1c(CCCOc2ccc(Cl)cc2Cl)nnc1SCC(=O)Nc1cccc(F)c1,2.9,18.9%,2.8%,-6.4%,15.0%
COCCn1c(-c2ccc(Br)cc2)csc1=Nc1cccnc1,-78.5*,0.8%,-13.4%,-6.7%,-0.3%
CCOC(=O)c1ccc(Oc2cc(C)nc(SC)n2)cc1,25.1,1.84µM*,-11.1%,6.51µM*,-34.0%
Cc1cccc(NC(=S)Nc2cccc(C(F)(F)F)c2)n1,9.6,8.2%,?,-1.6%,1µM*
COc1ccc(C(=O)O/N=C(\N)c2ccccn2)cc1,-10.3,-7.3%,17.8µM*,3.6%,14.1µM*
CCc1ccc(C(=O)C[n+]2cccc3cc(OC)ccc32)cc1,?,-2.4%,-14.2%,-0.4%,29.4%
CN(Cc1ccco1)c1ccnc(-c2ccoc2)n1,.,.,-15.9%,.,-12.5%
CN(C)CCN1CCN(C2CN(Cc3cn(Cc4ccc(F)cc4)nn3)S(=O)(=O)C2)CC1 (centres undefined),-1.3,.,.,.,.
Oc1ccc(Cl)cc1C1=NNC(c2cccs2)C1 (centres undefined),2.4,16.8%,?,?,5.01µM*
FC(F)(F)c1cccc(CC2CN(Cc3ccccc3)Cc3ccccc3N2c2cc(Cl)cc(Cl)c2)c1 (centres undefined),23.4,.,.,.,.
CCCc1nc2ccc(C)cn2c1Cc1ccc(OC)cc1C,4.5,.,.,.,.
Cc1ccc(NC(=O)c2nc[nH]c2C(=O)NCc2ccccc2)cc1,-14.6,7.5%,.,-1.9%,.
O=C(COC(=O)C1=COCCO1)Nc1cc(C(F)(F)F)ccc1Cl,41.7,-4.3%,.,-23.4%,.
Cn1cc(CC(=O)Nc2cccc(C#N)c2)c2ccccc21,4.2,?,15.9%,-3.9%,29.4%
Cc1onc(-c2ccccc2)c1C(=O)OCC(=O)Nc1ccc(OC(F)(F)F)cc1,-50.2*,18.2%,.,-11.2%,.
NNC(=S)Nc1ccc(C(F)(F)F)cc1Cl,20.9,-0.4%,?,-11.7%,11.2µM*
COc1cc(C(=O)N2CCCCCCC2)cc(OC)c1OC,.,1.2%,9.1%,-6.6%,18.9%
